These results are taken from PubChem BioAssay (EPA / NIEHS).

Each structure is given as a SMILES string. Active and inactive are the calls of the source. How the source made its calls: active means hit-call score of the fitted dose curve at least 0.9, where 1 is the maximum; inactive means score below 0.9.

By AC50 is commonly meant the concentration giving half of the maximal activity seen.

Conditions in all cases: mRNA level, 48 h; actives raise or lower the signal
Read-out in assay [1]: Cytochrome P450 4A22 (Homo sapiens) (UniProt Q5TCH4)
The experiment in a line: LTEA_HepaRG_CYP4A22: Life Technologies and Expression Analysis (LTEA) Assay for Cytochrome P450 4A22 (CYP4A22) using HepaRG (AID 2283495). The method in brief:
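Gene expression measured by qRT-PCR against three housekeeping genes (ACTB, GAPDH, POLR2A), with gain or loss fitted relative to 0.5% DMSO vehicle. HepaRG cultures received 48 h chemical treatment, top concentration 100 uM, half-log steps, duplicate wells.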

Read-out in assay [2]: Cytochrome P450 7A1 (Homo sapiens) (UniProt P22680)
The experiment in a line: LTEA_HepaRG_CYP7A1: Life Technologies and Expression Analysis (LTEA) Assay for Cytochrome P450 7A1 (CYP7A1) using HepaRG (AID 2283496). The method in brief: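 HepaRG, 48 h exposure, 8-pt half-log series from 100 uM, 0.5% DMSO vehicle, duplicates. Readout: TaqMan qRT-PCR mRNA vs three housekeeping genes; bidirectional curve fit against DMSO baseline.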

Read-out in assay [3]: Glutathione S-Transferase (GSTA2), GSTA2 (gene 2939)
Kind of assay: LTEA_HepaRG_GSTA2: Life Technologies and Expression Analysis (LTEA) Assay for Glutathione S-Transferase (GSTA2) using HepaRG (AID 2283497). The method in brief:
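qRT-PCR readout of GSTA2 transcript, normalized to three housekeeping genes, fitted bidirectionally against 0.5% DMSO baseline. Differentiated HepaRG cells received compound for 48 h at 8 concentrations (top 100 uM, half-log steps).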

Read-out in assay [4]: Glutamate-cysteine ligase catalytic (GCLC), GCLC (gene 2729)
The experiment in a line: LTEA_HepaRG_GCLC: Life Technologies and Expression Analysis (LTEA) Assay for Glutamate-cysteine ligase catalytic (GCLC) using HepaRG (AID 2283498). The method in brief:
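HepaRG, 48 h exposure, 8-pt half-log series from 100 uM, 0.5% DMSO vehicle; TaqMan qRT-PCR for GCLC mRNA, housekeeping-normalized; bidirectional curve fit vs DMSO baseline.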

Read-out in assay [5]: growth arrest and DNA damage 45 (GADD45G), GADD45G (gene 10912)
Kind of assay: LTEA_HepaRG_GADD45G: Life Technologies and Expression Analysis (LTEA) Assay for growth arrest and DNA damage 45 (GADD45G) using HepaRG (AID 2283499). The method in brief:
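GADD45G transcript level by qRT-PCR (housekeeping-normalized: ACTB, GAPDH, POLR2A) after 48 h chemical treatment of a single HepaRG lot in serum-free induction medium; eight-point half-log series up to 100 uM in 0.5% DMSO, duplicates, up- or down-regulation scored.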

Read-out in assay [6]: Glutamate-cysteine ligase regulatory (GCLM), GCLM (gene 2730)
Kind of assay: LTEA_HepaRG_GCLM: Life Technologies and Expression Analysis (LTEA) Assay for Glutamate-cysteine ligase regulatory (GCLM) using HepaRG (AID 2283500). The method in brief:
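Endpoint is GCLM transcript level by qRT-PCR, normalized to three housekeeping genes, after 48 h chemical exposure of human HepaRG cells (0.5% DMSO vehicle, top 100 uM, half-log dilutions). Fitting was bidirectional relative to DMSO.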

Read-out in assay [7]: Glutathione S-transferase M3 (GSTM3), GSTM3 (gene 2947)
The experiment in a line: LTEA_HepaRG_GSTM3: Life Technologies and Expression Analysis (LTEA) Assay for Glutathione S-transferase M3 (GSTM3) using HepaRG (AID 2283501). The method in brief: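 GSTM3 transcript levels came from Fluidigm TaqMan qRT-PCR normalized to three housekeeping genes, fitted in both directions against DMSO. HepaRG cultures received chemicals for 48 h in serum-free induction medium (0.5% DMSO), 8 half-log concentrations up to 100 uM, duplicate.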

Read-out in assay [8]: Heat shock 70 kDa protein 1 (HSPA1A), gene 3303
The experiment in a line: LTEA_HepaRG_HSPA1A: Life Technologies and Expression Analysis (LTEA) Assay for Heat shock 70 kDa protein 1 (HSPA1A) using HepaRG (AID 2283502). The method in brief: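 Cells were plated and cultured for 48 h, then switched to serum-free induction medium. Chemicals were added at eight half-log concentrations up to 100 uM for 48 h. RNA was then isolated and HSPA1A measured by qRT-PCR with bidirectional curve fitting against DMSO.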

Read-out in assay [9]: Hypoxia-inducible factor 1-alpha (Homo sapiens) (UniProt Q16665)
Kind of assay: LTEA_HepaRG_HIF1A: Life Technologies and Expression Analysis (LTEA) Assay for Hypoxia-inducible factor 1 (HIF1A) Trancription factor using HepaRG (AID 2283503). The method in brief:
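HIF1A transcript level read by qRT-PCR (ACTB, GAPDH, POLR2A normalization) after 48 h chemical exposure of HepaRG cultures. Eight half-log concentrations, top 100 uM, 0.5% DMSO vehicle, duplicates; bidirectional curve fit against DMSO baseline.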

Read-out in assay [10]: 3-Hydroxy-3-Methylglutaryl-CoA Synthase 2 (HMGCS2), HMGCS2 (gene 3158)
Kind of assay: LTEA_HepaRG_HMGCS2: Life Technologies and Expression Analysis (LTEA) Assay for 3-Hydroxy-3-Methylglutaryl-CoA Synthase 2 (HMGCS2) using HepaRG (AID 2283504). The method in brief: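 Readout is HMGCS2 transcript by qRT-PCR, housekeeping-normalised (ACTB/GAPDH/POLR2A) and fitted bidirectionally against 0.5% DMSO. Differentiated HepaRG cells received chemicals 48 h, duplicate wells, eight half-log concentrations topping at 100 uM.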

Read-out in a further assay: HGF (gene 3082)
Kind of assay: LTEA_HepaRG_HGF: Life Technologies and Expression Analysis (LTEA) Assay for Hepatocyte Growth Facto (HGF) using HepaRG (AID 2283505). The method in brief:
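HGF transcript was quantified by TaqMan qRT-PCR against three housekeeping genes after 48 h treatment of HepaRG cells. Exposure ran in duplicate over eight half-log steps topping at 100 uM in 0.5% DMSO vehicle.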

Read-out in assay [11]: Insulin Like Growth Factor 1 (IGF1), IGF1 (gene 3479)
The experiment in a line: LTEA_HepaRG_IGF1: Life Technologies and Expression Analysis (LTEA) Assay for Insulin Like Growth Factor 1 (IGF1) using HepaRG (AID 2283506). The method in brief: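 Cells are thawed, plated and cultured 48 h, then exposed in duplicate to chemical (highest 100 uM, half-log steps, 0.5% DMSO) for another 48 h. Total RNA is analysed by Fluidigm qRT-PCR for IGF1 expression relative to vehicle.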

Read-out in assay [12]: Intercellular Adhesion Molecule 1 (ICAM1), ICAM1 (gene 3383)
Kind of assay: LTEA_HepaRG_ICAM1: Life Technologies and Expression Analysis (LTEA) Assay for Intercellular Adhesion Molecule 1 (ICAM1) using HepaRG (AID 2283507). The method in brief: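 ICAM1 transcript levels measured by qRT-PCR, normalized to three housekeeping genes (ACTB, GAPDH, POLR2A), after 48 h chemical exposure of HepaRG cells. Duplicate eight-point half-log series from 100 uM in 0.5% DMSO; gain or loss fitted against vehicle.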

Read-out in assay [13]: Insulin-like growth factor-binding protein 1 (IGFBP1), IGFBP1 (gene 3484)
The experiment in a line: LTEA_HepaRG_IGFBP1: Life Technologies and Expression Analysis (LTEA) Assay for Insulin-like growth factor-binding protein 1 (IGFBP1) using HepaRG (AID 2283508). The method in brief:
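Read-out is qRT-PCR transcript level normalized to three housekeeping genes, fitted in both directions against 0.5% DMSO. Differentiated HepaRG cells received eight half-log concentrations (top 100 uM) in duplicate for 48 h in serum-free induction medium.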

Read-out in assay [14]: Interleukin 6 (IL6), IL6 (gene 3569)
The experiment in a line: LTEA_HepaRG_IL6: Life Technologies and Expression Analysis (LTEA) Assay for Interleukin 6 (IL6) using HepaRG (AID 2283509). The method in brief: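 qRT-PCR read-out of IL6 transcript, normalized to three housekeeping genes, after 48 h chemical exposure of HepaRG cells; 8-point half-log series, top 100 uM, 0.5% DMSO vehicle. Bidirectional curve fitting against DMSO baseline.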

Read-out in assay [15]: Interleukin 6 Receptor (IL6R), IL6R (gene 3570)
Kind of assay: LTEA_HepaRG_IL6R: Life Technologies and Expression Analysis (LTEA) Assay for Interleukin 6 Receptor (IL6R) using HepaRG (AID 2283510). The method in brief:
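Cells were thawed, plated and cultured 48 h, then medium was changed to serum-free induction medium. Chemicals were added in duplicate (100 uM top, half-log steps, 0.5% DMSO) for 48 h. Lysates were analyzed by qRT-PCR for IL6R expression.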

Read-out in assay [16]: Potassium channel subfamily K member 1 (KCNK1), KCNK1 (gene 3775)
The experiment in a line: LTEA_HepaRG_KCNK1: Life Technologies and Expression Analysis (LTEA) Assay for Potassium channel subfamily K member 1 (KCNK1) using HepaRG (AID 2283511). The method in brief:
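HepaRG, 48 h exposure, 8-pt half-log series top 100 uM, 0.5% DMSO vehicle, duplicates. Readout: KCNK1 transcript by qRT-PCR (Fluidigm array), housekeeping-normalized; bidirectional curve fit relative to DMSO baseline.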

Read-out in assay [17]: Lipase C (LIPC), LIPC (gene 3990)
Kind of assay: LTEA_HepaRG_LIPC: Life Technologies and Expression Analysis (LTEA) Assay for Lipase C (LIPC) using HepaRG (AID 2283514). The method in brief: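 HepaRG, 48 h exposure, 8-pt half-log series from 100 uM in 0.5% DMSO, duplicates. Readout: LIPC mRNA by Fluidigm qRT-PCR, housekeeping-normalized (ACTB/GAPDH/POLR2A). Gain or loss fitted bidirectionally against DMSO baseline.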

Read-out in assay [18]: Keratin 19 (KRT19), KRT19 (gene 3880)
Kind of assay: LTEA_HepaRG_KRT19: Life Technologies and Expression Analysis (LTEA) Assay for Keratin 19 (KRT19) using HepaRG (AID 2283512). The method in brief: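 KRT19 transcript measured by TaqMan qRT-PCR, referenced to three housekeeping genes, after HepaRG cells received test chemicals for 48 h. Eight half-log concentrations, top 100 uM, 0.5% DMSO vehicle; increases and decreases both fitted.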

Chain of Hypoxia-inducible factor 1-alpha (Homo sapiens) (Q16665 whole entry, looked up): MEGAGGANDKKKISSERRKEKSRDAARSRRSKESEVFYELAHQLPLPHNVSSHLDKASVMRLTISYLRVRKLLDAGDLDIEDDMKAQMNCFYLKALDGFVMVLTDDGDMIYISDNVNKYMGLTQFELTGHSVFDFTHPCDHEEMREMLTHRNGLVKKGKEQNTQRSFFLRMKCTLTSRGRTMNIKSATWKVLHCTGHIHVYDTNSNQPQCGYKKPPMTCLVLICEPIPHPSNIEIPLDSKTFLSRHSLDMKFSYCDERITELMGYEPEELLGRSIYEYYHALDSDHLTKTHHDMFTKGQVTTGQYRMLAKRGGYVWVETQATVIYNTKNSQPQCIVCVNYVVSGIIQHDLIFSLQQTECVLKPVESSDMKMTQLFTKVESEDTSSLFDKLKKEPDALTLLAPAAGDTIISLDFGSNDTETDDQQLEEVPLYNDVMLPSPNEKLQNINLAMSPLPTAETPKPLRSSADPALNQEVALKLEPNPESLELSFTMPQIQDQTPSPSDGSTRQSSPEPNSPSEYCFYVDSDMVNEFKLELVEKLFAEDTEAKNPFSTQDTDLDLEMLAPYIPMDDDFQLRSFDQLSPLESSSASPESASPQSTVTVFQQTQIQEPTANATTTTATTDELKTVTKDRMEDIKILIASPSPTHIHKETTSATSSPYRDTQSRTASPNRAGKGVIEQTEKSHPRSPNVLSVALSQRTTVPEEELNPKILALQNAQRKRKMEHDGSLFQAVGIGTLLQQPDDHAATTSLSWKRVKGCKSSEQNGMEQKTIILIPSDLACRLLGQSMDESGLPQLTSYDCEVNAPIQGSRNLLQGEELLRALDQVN

On to `CC[C@H](C)[C@@H](C(=O)O)n1sc2ccccc2c1=O`, for which the result in assay [1], in [2], in assay [3], in assay [4], in [5] and in [6] was inactive. Moreover, the outcome (in assay [7]; in assay [8]; in assay [10]; with HGF (gene 3082); in [11]; in assay [12]) was inactive. Also, the molecule was classed as inactive in assay [13], in assay [14], in assay [15], in assay [16] and in assay [17]. In addition, the AC50 in [9] is 0.372 µM (active).

As to `CC1=C(/C=C/C(C)=C/C=C/C(C)=C/C(=O)O)C(C)(C)CCC1`, the half-maximal activity concentration (AC50) was 10.2 µM (active) in [1]; 29.6 µM (active) in assay [2]; 5.61 µM (active) in assay [3]; 25.8 µM (active) in assay [6]; 23.9 µM (active) in assay [10]; 31.8 µM (active) in assay [11]. For the same molecule, the AC50 in [16] was 10.2 µM (active). For the same molecule, the outcome (in assay [4]; in [5]; in assay [7]; in the assay with HGF (gene 3082); in assay [13]; in assay [17]) was inactive.

On to `COc1ccc([N+](=O)[O-])cc1N`, for which the outcome in [1], in assay [2], in [3], in assay [4], in assay [6] and in assay [7] was inactive. Moreover, the result (in [8]; in [9]; in assay [10]; in the assay with HGF (gene 3082); in assay [11]; in assay [12]) was inactive. Also, the outcome in assay [13], in [14], in [15], in assay [16], in [18] and in assay [17] was inactive.

For `CCCCCCCCCCCCCCCS(=O)(=O)Oc1ccccc1`, the molecule was classed as inactive in [1], in assay [2], in assay [3], in assay [4], in assay [5] and in assay [6]. In addition, the molecule was called inactive (in assay [7]; in assay [8]; in assay [9]; in assay [10]; in the assay with HGF (gene 3082); in [12]). The outcome in [13], in [14], in assay [15], in assay [16] and in assay [17] was inactive. Besides, the half-maximal activity concentration (AC50) in [11] is 27.5 µM (active).
